Source: the supplement of paper PMC6411743
± gives the standard deviation of the averaged measurements. The full data set covers some 6,200 targets. This sample favours those with the largest changes.

Legend:
Test in all cases: NP40-soluble protein abundance relative to vehicle (solubility fold change) (ratio); higher = more soluble protein in presence of AMP-PNP
DDX52 = molecular target: T1, DDX52 (UniProt Q9Y2R4)
T1 sequence (whole entry): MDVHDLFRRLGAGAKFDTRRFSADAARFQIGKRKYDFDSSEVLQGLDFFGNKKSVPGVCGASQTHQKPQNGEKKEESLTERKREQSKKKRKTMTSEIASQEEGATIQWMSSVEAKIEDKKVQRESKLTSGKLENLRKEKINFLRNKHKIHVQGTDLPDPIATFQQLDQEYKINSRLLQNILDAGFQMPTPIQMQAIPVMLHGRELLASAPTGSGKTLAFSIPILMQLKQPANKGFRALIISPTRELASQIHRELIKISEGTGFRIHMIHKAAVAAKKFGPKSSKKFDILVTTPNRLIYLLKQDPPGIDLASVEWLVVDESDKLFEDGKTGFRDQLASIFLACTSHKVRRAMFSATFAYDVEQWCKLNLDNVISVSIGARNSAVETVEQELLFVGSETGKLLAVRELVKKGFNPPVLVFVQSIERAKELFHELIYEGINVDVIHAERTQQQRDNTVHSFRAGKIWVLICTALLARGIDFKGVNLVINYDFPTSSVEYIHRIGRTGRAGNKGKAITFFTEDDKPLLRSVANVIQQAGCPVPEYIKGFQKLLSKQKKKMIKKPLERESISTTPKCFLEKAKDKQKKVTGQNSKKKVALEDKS
Method in brief: (§1)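 Values are fold changes against the detergent-processed vehicle, based on vsn-normalised intensities. Jurkat crude lysate was treated at eight concentrations from 0.1 to 10 mM (10 min at room temperature, then 3 min at 37 °C), solubilised with 0.8% NP40 and benzonase, ultracentrifuged and analysed by TMT-labelled LC-MS/MS over three independent experiments.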

NKIRAS1 = molecular target: T2, NKIRAS1 (UniProt Q9NYS0)
T2 sequence (whole entry): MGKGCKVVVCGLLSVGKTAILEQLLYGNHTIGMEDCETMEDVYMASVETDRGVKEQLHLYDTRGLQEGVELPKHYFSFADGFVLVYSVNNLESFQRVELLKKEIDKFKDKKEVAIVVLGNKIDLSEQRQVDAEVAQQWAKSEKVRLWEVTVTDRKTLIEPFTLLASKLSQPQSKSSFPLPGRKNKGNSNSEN
Method in brief: as §1

POLG2 = molecular target: T3, POLG2 (UniProt Q9UHN1)
T3 sequence (whole entry): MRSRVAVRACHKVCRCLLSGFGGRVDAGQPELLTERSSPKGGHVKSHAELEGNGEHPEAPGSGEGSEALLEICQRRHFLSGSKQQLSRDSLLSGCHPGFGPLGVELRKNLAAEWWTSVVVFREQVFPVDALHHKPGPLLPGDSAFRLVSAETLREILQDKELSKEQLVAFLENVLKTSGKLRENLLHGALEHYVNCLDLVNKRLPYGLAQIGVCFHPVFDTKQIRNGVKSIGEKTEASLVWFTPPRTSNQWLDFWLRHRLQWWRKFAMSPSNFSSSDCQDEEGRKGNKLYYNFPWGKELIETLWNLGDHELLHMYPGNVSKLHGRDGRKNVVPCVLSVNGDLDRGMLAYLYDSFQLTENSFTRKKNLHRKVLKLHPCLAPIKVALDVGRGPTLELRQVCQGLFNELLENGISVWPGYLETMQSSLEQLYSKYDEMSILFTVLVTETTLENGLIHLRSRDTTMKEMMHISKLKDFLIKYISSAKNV
Method in brief: as §1

PRKRIP1 = molecular target: T4, PRKRIP1 (UniProt Q9H875)
T4 sequence (whole entry): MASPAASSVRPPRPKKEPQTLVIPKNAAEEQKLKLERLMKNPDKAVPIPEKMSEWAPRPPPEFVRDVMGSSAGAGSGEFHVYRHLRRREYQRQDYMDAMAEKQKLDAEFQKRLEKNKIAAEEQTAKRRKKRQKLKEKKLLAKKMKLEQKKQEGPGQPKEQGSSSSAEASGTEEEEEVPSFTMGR
Method in brief: as §1

SNX6 = molecular target: T5, SNX6 (UniProt Q9UNH7)
T5 sequence (whole entry): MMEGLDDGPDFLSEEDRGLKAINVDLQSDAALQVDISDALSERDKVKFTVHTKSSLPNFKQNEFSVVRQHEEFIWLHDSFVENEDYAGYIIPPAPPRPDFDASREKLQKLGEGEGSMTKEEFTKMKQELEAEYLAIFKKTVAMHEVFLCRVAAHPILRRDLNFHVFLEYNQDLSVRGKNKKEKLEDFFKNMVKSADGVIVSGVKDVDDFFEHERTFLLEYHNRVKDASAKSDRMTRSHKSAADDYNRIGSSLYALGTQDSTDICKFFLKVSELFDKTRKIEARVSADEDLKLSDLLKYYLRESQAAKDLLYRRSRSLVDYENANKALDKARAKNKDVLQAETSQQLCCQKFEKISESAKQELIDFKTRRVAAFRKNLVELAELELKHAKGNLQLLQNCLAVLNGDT
Method in brief: as §1

TFIP11 = molecular target: T6, TFIP11 (UniProt Q9UBB9)
T6 sequence (whole entry): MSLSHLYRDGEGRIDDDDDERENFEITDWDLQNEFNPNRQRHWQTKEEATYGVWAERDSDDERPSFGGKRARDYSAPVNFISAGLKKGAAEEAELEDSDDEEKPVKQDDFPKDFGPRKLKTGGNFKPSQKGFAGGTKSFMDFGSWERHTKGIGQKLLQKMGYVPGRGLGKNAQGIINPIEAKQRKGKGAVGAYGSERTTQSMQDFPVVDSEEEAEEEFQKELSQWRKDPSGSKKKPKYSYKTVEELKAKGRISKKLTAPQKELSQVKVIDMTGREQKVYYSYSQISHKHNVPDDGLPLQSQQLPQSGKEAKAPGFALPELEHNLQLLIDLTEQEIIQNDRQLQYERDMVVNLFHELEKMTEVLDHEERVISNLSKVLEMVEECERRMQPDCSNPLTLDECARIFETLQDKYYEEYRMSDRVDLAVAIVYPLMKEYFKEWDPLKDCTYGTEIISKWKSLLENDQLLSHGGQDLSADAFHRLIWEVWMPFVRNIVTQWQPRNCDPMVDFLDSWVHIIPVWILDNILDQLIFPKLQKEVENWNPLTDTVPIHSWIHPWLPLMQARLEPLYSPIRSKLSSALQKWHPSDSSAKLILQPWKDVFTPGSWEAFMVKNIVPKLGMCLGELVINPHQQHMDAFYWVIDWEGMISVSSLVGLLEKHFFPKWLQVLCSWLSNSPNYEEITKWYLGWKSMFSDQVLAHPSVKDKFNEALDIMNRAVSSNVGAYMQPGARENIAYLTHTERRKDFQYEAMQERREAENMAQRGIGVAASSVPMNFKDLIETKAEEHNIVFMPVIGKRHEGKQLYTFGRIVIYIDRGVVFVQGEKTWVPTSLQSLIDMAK
Method in brief: as §1

UniProt Q9BY77|Q9BY77-2 = molecular target: T7, UniProt Q9BY77|Q9BY77-2
T7 sequence (whole entry): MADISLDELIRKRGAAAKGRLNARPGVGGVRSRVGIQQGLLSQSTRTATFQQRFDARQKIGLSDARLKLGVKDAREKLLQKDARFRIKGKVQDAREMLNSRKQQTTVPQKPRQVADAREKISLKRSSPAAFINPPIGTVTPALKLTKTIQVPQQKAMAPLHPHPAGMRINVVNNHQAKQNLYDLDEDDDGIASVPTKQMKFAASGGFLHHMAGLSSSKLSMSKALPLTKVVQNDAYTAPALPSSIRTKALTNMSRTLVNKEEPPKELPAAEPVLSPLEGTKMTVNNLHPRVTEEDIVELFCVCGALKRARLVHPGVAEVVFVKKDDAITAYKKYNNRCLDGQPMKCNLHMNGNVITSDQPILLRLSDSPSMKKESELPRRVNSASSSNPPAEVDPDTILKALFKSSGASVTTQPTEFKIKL
Method in brief: as §1

Nc1ncnc2c1ncn2[C@@H]1O[C@H](COP(=O)(O)OP(=O)(O)NP(=O)(O)O)[C@@H](O)[C@H]1O [adenylyl imidodiphosphate]
NP40-soluble protein abundance (DDX52; concentration: 1mM): 1.08 ± 0.094
NP40-soluble protein abundance (DDX52; concentration: 2mM): 1.1 ± 0.047
NP40-soluble protein abundance (DDX52; concentration: 4mM): 1.18 ± 0.07
NP40-soluble protein abundance (DDX52; concentration: 6mM): 1.22 ± 0.038
NP40-soluble protein abundance (DDX52; concentration: 8mM): 1.28 ± 0.055
NP40-soluble protein abundance (DDX52; concentration: 10mM): 1.39 ± 0.046
NP40-soluble protein abundance (NKIRAS1; concentration: 1mM): 1 ± 0.033
NP40-soluble protein abundance (NKIRAS1; concentration: 2mM): 1.025 ± 0.0079
NP40-soluble protein abundance (NKIRAS1; concentration: 4mM): 0.981 ± 0.024
NP40-soluble protein abundance (NKIRAS1; concentration: 6mM): 0.988 ± 0.027
NP40-soluble protein abundance (NKIRAS1; concentration: 8mM): 1 ± 0.018
NP40-soluble protein abundance (NKIRAS1; concentration: 10mM): 0.9796 ± 0.0011
NP40-soluble protein abundance (POLG2; concentration: 1mM): 0.994 ± 0.073
NP40-soluble protein abundance (POLG2; concentration: 2mM): 1.03 ± 0.056
NP40-soluble protein abundance (POLG2; concentration: 4mM): 0.996 ± 0.072
NP40-soluble protein abundance (POLG2; concentration: 6mM): 1.06 ± 0.051
NP40-soluble protein abundance (POLG2; concentration: 8mM): 1.07 ± 0.043
NP40-soluble protein abundance (POLG2; concentration: 10mM): 1.05 ± 0.021
NP40-soluble protein abundance (PRKRIP1; concentration: 1mM): 1.03 ± 0.053
NP40-soluble protein abundance (PRKRIP1; concentration: 2mM): 1.14 ± 0.12
NP40-soluble protein abundance (PRKRIP1; concentration: 4mM): 1.1 ± 0.11
NP40-soluble protein abundance (PRKRIP1; concentration: 6mM): 1.14 ± 0.073
NP40-soluble protein abundance (PRKRIP1; concentration: 8mM): 1.16 ± 0.1
NP40-soluble protein abundance (PRKRIP1; concentration: 10mM): 1.15 ± 0.15
NP40-soluble protein abundance (SNX6; concentration: 1mM): 0.992 ± 0.031
NP40-soluble protein abundance (SNX6; concentration: 2mM): 1.03 ± 0.12
NP40-soluble protein abundance (SNX6; concentration: 4mM): 0.991 ± 0.069
NP40-soluble protein abundance (SNX6; concentration: 6mM): 1.03 ± 0.076
NP40-soluble protein abundance (SNX6; concentration: 8mM): 1 ± 0.077
NP40-soluble protein abundance (SNX6; concentration: 10mM): 1.03 ± 0.079
NP40-soluble protein abundance (TFIP11; concentration: 1mM): 1.01 ± 0.028
NP40-soluble protein abundance (TFIP11; concentration: 2mM): 1.01 ± 0.033
NP40-soluble protein abundance (TFIP11; concentration: 4mM): 1.07 ± 0.042
NP40-soluble protein abundance (TFIP11; concentration: 6mM): 1.08 ± 0.05
NP40-soluble protein abundance (TFIP11; concentration: 8mM): 1.09 ± 0.015
NP40-soluble protein abundance (TFIP11; concentration: 10mM): 1.13 ± 0.039
NP40-soluble protein abundance (UniProt Q9BY77|Q9BY77-2; concentration: 1mM): 1 ± 0.038
NP40-soluble protein abundance (UniProt Q9BY77|Q9BY77-2; concentration: 2mM): 1.06 ± 0.064
NP40-soluble protein abundance (UniProt Q9BY77|Q9BY77-2; concentration: 4mM): 1.04 ± 0.042
